# In ChEMBL document CHEMBL3988442, “University of Dundee, Small-Polar-MMV Screening Library” (2021):
# Hit rate of the full screen: of about 48,000 compounds, about 13,000 (27%) showed an effect of 50% or more. This is one part of the list.
# System: Wolbachia pipientis
# Assay: Anti-Wolbachia Cell-Based Screen
# Type: functional
# Set-up: scale not given: in the data most compounds retested in dose-response had high values
# Details: 5 µM
row,SMILES,Percent Effect
1,O=C(CO)N1CCN(C(=O)c2coc3ccccc23)CC1,-5.618%
2,FC(F)(F)c1c[nH]c(C2CCN(c3ncccn3)CC2)n1,-5.698%
3,CCS(=O)(=O)N1CC(c2nc(-c3ccncc3)no2)C1,-18.6%
4,Cc1cc(NS(=O)(=O)c2c[nH]c3ncccc23)no1,-5.183%
5,CC(C)CCN1CCc2nc(N3CCOCC3)nc(NC(C)C)c2C1,0.8088%
6,Cn1cncc1C(=O)N1CCCC(c2ccn[nH]2)C1 (stereo not given),108.7%
7,O=C(NCc1ccncc1)c1nc2c(o1)CN(C(=O)c1cccnc1)C2.O=C(O)C(F)(F)F.O=C(O)C(F)(F)F,0.8995%
8,Cc1cnn(CCNCc2ccc(C#N)cc2F)c1,-2.376%
9,CC(C)Cc1cn(C2CCN(C(C)CC3CC3)CC2)nn1 (stereo not given),4.944%
10,CN(C)C(CNC(=O)NCCc1cccc(O)c1)c1ccco1 (stereo not given),7.876%
11,O=C(C1CC1)N1CCc2[nH]cnc2C12CCN(C1CCOCC1)CC2,-3.543%
12,O=C(C1CCCc2[nH]ncc21)N1CCCC2(C1)OCCO2 (stereo not given),23.68%
13,COc1ncc(CN2C[C@@H]3C[C@@H](O)CN3C[C@@H]2Cc2ccccc2)cn1,106.8%
14,O=C(NCc1cc[nH]n1)N1CCN(c2ncccn2)CC1,105.7%
15,COc1cccc(CN2CCC(c3nnc(-c4cnc(C)cn4)o3)C2)c1 (stereo not given),84.16%
16,CCc1nc(NS(=O)(=O)c2cc(C)cc(F)c2)no1,-9.734%
17,NC(=O)CN(C(=O)Cc1ccc(C(F)(F)F)cc1)C1CCCC1,1.7%
18,O=S(=O)(C1CC1)N1CCOC2(COCCN(c3ncccn3)C2)C1 (stereo not given),-6.11%

row,SMILES,Percent Effect
1,Cc1ccc(CNC(=O)NC(C)Cn2cccn2)cn1 (stereo not given),102.7%
2,COc1cc2c(nn1)CCN(Cc1ncc(C(C)(C)C)o1)C2,5.733%
3,Cc1ccc(-c2noc(CN3CCOC(Cn4cncn4)C3)n2)cc1 (stereo not given),-2.106%
4,CN1[C@@H](CCC(=O)NCc2ccc(F)cc2)CNC(=O)[C@H]2NCC[C@H]21,3.15%
5,Cc1csc(CNC(=O)NCC2(c3ccc4c(c3)OCO4)CC2)n1,126.6%
6,CC(=O)N1CCCC(Cc2cncc(Br)c2)CC1 (stereo not given),-3.498%
7,Cc1ncsc1CN1C[C@@H]2COC[C@]2(C(=O)NC2CC(F)(F)C2)C1.O=C(O)C(F)(F)F,20.27%
8,CC(=O)N(C)CCc1nc(-c2cc(C(N)=O)co2)cs1,-0.5467%
9,O=C(c1ccco1)N1CCCn2cnc(COCC3CC3)c2C1,-7.899%
10,CC1CCCN(c2nccn3c(=O)[nH]nc23)C1 (stereo not given),119.4%
11,CCOC(=O)N1CC(=O)N(Cc2ccc(OC)cc2)CC(O)C1 (stereo not given),85.47%
12,CCCOc1cccc(CNC(=O)CN2CCN(C)CC2C)c1 (stereo not given),-6.684%
13,CC[C@@]1(O)CCN(C(=O)c2ccc(-c3cccc(F)c3)cc2)C[C@H]1O,-0.249%
14,Cc1ccc(-c2[nH][nH]c(=O)c2CCN)cc1,116.2%
15,CC[C@H]1COCCN1C(=O)c1cnc(N2CCN(C)CC2)nc1C,-29.22%
16,Cc1ccc(NC2CCN(C(=O)c3cscn3)CC2)nn1,107.8%
17,Nc1cc(C(=O)NCC2CCN(Cc3cccc(O)c3)C2)ccn1 (stereo not given),-106.2%
